Common to all, as to test: NCI-60 one-dose screen, 48 h (100 = growth as untreated, 0 = no growth, -100 = all killed)
In one assay the test system is NCI-H23 lung. Particulars: 10 µM unless noted.
In a further assay the test system is NCI-H226 lung. To be noted: 10 µM unless noted.
The test system of the next assay is NCI-H322M lung. To be noted: 10 µM unless noted.
The subject of another assay is HOP-62 NSCLC. Particulars: 10 µM unless noted.
The subject of another assay is NCI-H460 lung. Particulars: 10 µM unless noted.
Another assay has as its system HOP-92 NSCLC. Particulars: 10 µM unless noted.
The test system of another assay is NCI-H522 lung. Particulars: 10 µM unless noted.
For another assay, the system named is A549/ATCC NSCLC. Particulars: 10 µM unless noted.
A further assay has as its system 786-0 renal. To be noted: 10 µM unless noted.
In a further assay the test system is COLO 205 colon. To be noted: 10 µM unless noted.
A further assay concerns DU-145 prostate. To be noted: 10 µM unless noted.
The next assay relates to K-562 leukemia. Particulars: 10 µM unless noted.
Another assay concerns MALME-3M melanoma. To be noted: 10 µM unless noted.
The test system of another assay is MDA-MB-231 breast. Particulars: 10 µM unless noted.
The next assay concerns RXF 393 renal. Particulars: 10 µM unless noted.
Another assay concerns SF-268 CNS. To be noted: 10 µM unless noted.
The next assay has as its system SF-295 CNS. To be noted: 10 µM unless noted.
For a further assay, the system named is SF-539 CNS. Particulars: 10 µM unless noted.
Another assay relates to UACC-257 melanoma. Particulars: 10 µM.
A further assay deals with M14 melanoma. Particulars: 10 µM unless noted.

Compounds without any hit were thinned out: in the full panel of roughly 83,000, 20% have a hit.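 48-hour exposure, single concentration, 96-well plates; percent growth endpoint where 0 means no net growth. Active: below 10.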 Values without a mark were called inactive. The source made the active and inactive calls.

Take `Nc1c(C(=O)Nc2cccc(C(F)(F)F)c2)sc2nc3c(cc12)CCCCCC3`: the growth with NCI-H23 lung was 8.82% (active); in the assay on NCI-H226 lung it was 5.69% (active); with NCI-H322M lung, 10.6%; in the assay on HOP-62 NSCLC, -1.22% (active); with NCI-H460 lung it was 4.27% (active); in the assay on HOP-92 NSCLC it was -14.2% (active). For the same molecule, the growth in the assay on NCI-H522 lung was 36.2%; with A549/ATCC NSCLC it was -45.2% (active); with 786-0 renal, -71.7% (active); with COLO 205 colon it was 48.5%; with DU-145 prostate, 20.8%; in the assay with K-562 leukemia, 17%. Also, the growth was -20.6% (active) in the assay on MALME-3M melanoma; -12.9% (active) in the assay with MDA-MB-231 breast; -49.1% (active) in the assay with RXF 393 renal; 12.7% in the assay on SF-268 CNS; 2.51% (active) in the assay with SF-295 CNS; -86.9% (active) with SF-539 CNS. Further, the results for the growth in the assay with UACC-257 melanoma and with M14 melanoma were 7.85% (active) and 47.1%, respectively.
Turning to `N#Cc1ccc(NC(=O)c2ccc3cccnc3c2O)cc1`, the growth was 43.7% in the assay with NCI-H23 lung; 45.2% in the assay on NCI-H226 lung; 27.7% in the assay with NCI-H322M lung; 14.6% with HOP-62 NSCLC; 4.71% (active) in the assay on NCI-H460 lung; 71.4% in the assay on HOP-92 NSCLC. For the same molecule, the growth was 18.6% in the assay with NCI-H522 lung; 15.1% in the assay on A549/ATCC NSCLC; 10.2% in the assay with 786-0 renal; 11.2% in the assay with COLO 205 colon; 29.4% with DU-145 prostate; 30.7% in the assay with K-562 leukemia. Moreover, the growth was 42.1% with MALME-3M melanoma; 44.4% in the assay with MDA-MB-231 breast; 49.4% with RXF 393 renal; 21.6% in the assay with SF-268 CNS; 38.5% in the assay with SF-295 CNS; 17.1% with SF-539 CNS. Besides, the growth in the assay on UACC-257 melanoma is 13.5%; with M14 melanoma, 6.01% (active).
For `COc1cccc(/C=C/c2c(C(=O)O)cccc2[N+](=O)[O-])c1OC`, the growth is 104% in the assay with NCI-H23 lung; 99.5% with NCI-H226 lung; 107% in the assay on NCI-H322M lung; 95.5% with HOP-62 NSCLC; 104% in the assay with NCI-H460 lung; 89.1% in the assay on HOP-92 NSCLC. In addition, the growth is 113% in the assay with NCI-H522 lung; 103% in the assay with A549/ATCC NSCLC; 99.1% in the assay with 786-0 renal; 100% with COLO 205 colon; 102% in the assay on DU-145 prostate; 90.4% in the assay on K-562 leukemia. The growth is 94.8% with MALME-3M melanoma; 107% with MDA-MB-231 breast; 108% in the assay with RXF 393 renal; 95.8% with SF-268 CNS; 91.6% in the assay on SF-295 CNS; 104% with SF-539 CNS. The growth in the assay on UACC-257 melanoma was 101%; in the assay on M14 melanoma it was 103%.
Regarding `COc1ccc([N+](=O)[O-])c(/C=C/C(=O)c2ccccn2)c1`, the growth was 91.3% in the assay with NCI-H23 lung; 84.2% in the assay with NCI-H226 lung; 83.4% in the assay on NCI-H322M lung; 78.5% in the assay with HOP-62 NSCLC; 89.4% with NCI-H460 lung; 66.9% with HOP-92 NSCLC. The growth with NCI-H522 lung is 90.1%; with A549/ATCC NSCLC, 87.8%; in the assay with 786-0 renal it was 93.4%; in the assay on COLO 205 colon, 89.1%; with DU-145 prostate, 28.5%; with K-562 leukemia it was 21%. Also, the growth is 91% in the assay with MALME-3M melanoma; 86.2% in the assay on MDA-MB-231 breast; 74.1% with RXF 393 renal; 89.1% in the assay with SF-268 CNS; 133% with SF-295 CNS; 95.2% with SF-539 CNS. The growth was 96.9% with UACC-257 melanoma and 104% with M14 melanoma.
Turning to `COc1ccc(-c2cn[nH]c2-c2cc(OC)c3c(c2)OCO3)cc1`, the growth with NCI-H23 lung was 18.3%; in the assay with NCI-H226 lung, 47.7%; with NCI-H322M lung, 15%; in the assay with HOP-62 NSCLC, 22.1%; in the assay on NCI-H460 lung it was 8.74% (active); in the assay with HOP-92 NSCLC, 33.4%. Further, the growth in the assay with NCI-H522 lung was -43.9% (active); with A549/ATCC NSCLC, 19.8%; in the assay on 786-0 renal, 26%; in the assay with COLO 205 colon it was -44.2% (active); in the assay on DU-145 prostate, 12.4%; in the assay on K-562 leukemia it was 10.1%. The growth was 30.9% with MALME-3M melanoma; 11% in the assay with MDA-MB-231 breast; -31.3% (active) in the assay with RXF 393 renal; 37.6% in the assay on SF-268 CNS; -10.4% (active) in the assay with SF-295 CNS; -28.7% (active) with SF-539 CNS. Moreover, the growth in the assay on UACC-257 melanoma was 66.9%; with M14 melanoma, 16%.
For the molecule `CCn1cc(C(=O)O)c(=O)c2cc(F)c(N3CCN(S(=O)(=O)c4ccc(Cl)cc4Cl)CC3)cc21`, the growth in the assay on NCI-H23 lung was -3.58% (active); in the assay on NCI-H226 lung, 13.1%; in the assay on NCI-H322M lung, -5.57% (active); in the assay with HOP-62 NSCLC it was 19.5%; with NCI-H460 lung, 10.9%; with HOP-92 NSCLC it was -9.06% (active). The growth in the assay on NCI-H522 lung is -75.8% (active); in the assay on A549/ATCC NSCLC, 2.05% (active); in the assay on 786-0 renal it was 18.7%; in the assay with COLO 205 colon, -59.8% (active); in the assay with DU-145 prostate, 11.6%; in the assay with K-562 leukemia it was 10.9%. Also, the growth in the assay on MALME-3M melanoma was -19.8% (active); in the assay with MDA-MB-231 breast, 25.5%; in the assay with RXF 393 renal, 27.9%; in the assay on SF-268 CNS, 24.6%; with SF-295 CNS it was -32% (active); with SF-539 CNS, 8.88% (active). For the same molecule, the growth is -15.2% (active) in the assay with UACC-257 melanoma and 15.9% in the assay on M14 melanoma.
On to `CN(C)c1ccc(/C=C\N=Nc2ccc(Br)cc2)cc1`, for which the growth with NCI-H23 lung was 79.8%; in the assay on NCI-H226 lung it was 79.7%; in the assay with NCI-H322M lung, 77.9%; in the assay with HOP-62 NSCLC, 95.1%; in the assay on NCI-H460 lung it was 51.2%; with HOP-92 NSCLC it was 76.1%. Moreover, the growth in the assay with NCI-H522 lung was 37.9%; in the assay with A549/ATCC NSCLC, 58.7%; in the assay with 786-0 renal, 57.3%; with COLO 205 colon, 82.1%; in the assay with DU-145 prostate, 45.8%; in the assay with K-562 leukemia it was 16.7%. For the same molecule, the growth was 86.5% with MALME-3M melanoma; 49.6% in the assay on MDA-MB-231 breast; 108% in the assay with RXF 393 renal; 52.7% in the assay with SF-268 CNS; 29.1% with SF-295 CNS; 5.55% (active) in the assay with SF-539 CNS. For the same molecule, the growth in the assay with UACC-257 melanoma is 87.5%; in the assay on M14 melanoma it was 41.4%.
In the case of `c1ccc([P+](CCC[P+](c2ccccc2)(c2ccccc2)c2ccccc2)(c2ccccc2)c2ccccc2)cc1`, the growth was 89% in the assay with NCI-H23 lung; 101% with NCI-H226 lung; 79.5% with NCI-H322M lung; 75.3% with HOP-62 NSCLC; 77.6% in the assay on NCI-H460 lung; 20.1% with HOP-92 NSCLC. Further, the growth was 43.1% with NCI-H522 lung; 86.9% in the assay with A549/ATCC NSCLC; 92.5% with 786-0 renal; 45.4% in the assay on COLO 205 colon; 86.7% with DU-145 prostate; 23.2% with K-562 leukemia. The growth with MALME-3M melanoma was 65.6%; in the assay on MDA-MB-231 breast, 93.7%; with RXF 393 renal, 104%; in the assay on SF-268 CNS, 69.2%; with SF-295 CNS, 73.4%; in the assay with SF-539 CNS, 88%. The growth in the assay on UACC-257 melanoma was 37%; in the assay on M14 melanoma, 80.9%.
